Test results as given in PubChem BioAssay (NCI).
Values joined by “and” are separate entries in the source; they are usually repeats but may differ in a detail not shown here. Identical values can stand only once. This is part of a sample that, as a whole, favours compounds with a hit. Of some 83,000 tested, about 20% had one in any assay.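 How to read the values: 0–100, growth inhibition (40 = 60% inhibited); 0, no net growth; -100 to 0, cell death (-40 = 40% of starting cells died; -100 = all dead).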 A number with no mark means an inactive call. Active and inactive are the calls of the source. How the source made its calls: active means growth percent below 10; inactive means the rest.

Key:
Test in all cases: NCI-60 one-dose screen, 48 h (100 = growth as untreated, 0 = no growth, -100 = all killed)
Conditions in all cases: 10 µM unless noted
[1] = test system: HCT-15 colon
[2] = test system: HT29 colon
[3] = test system: SNB-75 CNS
[4] = test system: SNB-19 CNS
[5] = test system: U251 CNS
[6] = test system: PC-3 prostate
[7] = test system: SK-MEL-5 melanoma
[8] = test system: UACC-62 melanoma
[9] = test system: LOX IMVI melanoma
[10] = test system: SK-MEL-2 melanoma
[11] = test system: EKVX NSCLC
[12] = test system: SN12C renal
[13] = test system: UO-31 renal
[14] = test system: TK-10 renal
[15] = test system: ACHN renal
[16] = test system: CAKI-1 renal
[17] = test system: A498 renal
[18] = test system: CCRF-CEM leukemia
[19] = test system: MOLT-4 leukemia
[20] = test system: SK-MEL-28 melanoma

Row | Compound | growth [1] | growth [2] | growth [3] | growth [4] | growth [5] | growth [6] | growth [7] | growth [8] | growth [9] | growth [10] | growth [11] | growth [12] | growth [13] | growth [14] | growth [15] | growth [16] | growth [17] | growth [18] | growth [19] | growth [20]
1 | CN(C)CCCn1c2nc(=O)[nH]c(=O)c-2nc2cc(Cl)c(Cl)cc21 | 87% | 20.9% | 99.9% | 100% | 55.2% | 60.2% | 78.3% | 97.9% | 41.2% | 112% | 103% | 70.5% | 80.9% | 80.5% | 87.8% | 79% | 92.1% | 45.6% | 64.8% | 
2 | CCCCCO/N=C\c1c2c(O)c3c(O)c(C)c4c(c3c1O)C(=O)C(C)(O/C=C\C(OC)C(C)C(OC(C)=O)C(C)C(O)C(C)C(O)C(C)/C=C\C=C(\C)C(=O)N2)O4 (stereo not given) | 16.1% | 2.51% (active) | 39.3% | 33.5% | 16.8% | 13.1% | 15.3% | 24.1% | 23.2% | -37.7% (active) | 27.3% | 27.6% | 17.8% | 38% | 29.6% | 14.9% | 62.9% | 18.6% | 14.4% | 
3 | C=C1C(=O)O[C@H]2[C@H]1CC/C(COC(=O)NCc1ccc(Cn3c(=O)sn(CCCI)c3=O)cc1)=C\CC[C@@]1(C)O[C@@H]21 | 26.9% | -46.1% (active) | 71.7% | 96.2% | 50.9% | 49.2% | 91.9% | 15.6% | -24.5% (active) | 68.5% | 91.7% | 2.19% (active) | -30.1% (active) |  |  | 33.7% | 105% | -9.69% (active) | 9.74% (active) | 4.93% (active)
4 | N=C(N)SCc1c2ccccc2c(CSC(=N)N)c2ccccc12 | 93.9% | 65.9% | 89.5% | 111% | 61.1% | 61.8% | 68.9% | 72.9% | 55.7% | 79.2% | 76.5% | 53.7% | 80.8% | 98.5% | 51.2% | 61.7% | 89.9% | 6.24% (active) | -5.95% (active) | 
5 | O=C(/C=C/c1ccc(Cl)s1)c1ccc(Cl)s1 | 88.2% and 90.7% | 74.5% and 94% | 106% and 102% | 94.6% and 99.5% | 92.8% and 93.3% | 92.6% and 105% | 96% and 96.6% | 94.7% and 99.6% | 78.8% and 87.8% | 100% and 109% | 98.3% | 93.3% and 91% | 82.8% | 94.9% and 88.9% | 93.9% and 101% | 92.4% | 97.8% | 94.8% and 90.7% | 95.1% and 88.9% | 
6 | Nc1ccc(-c2ccc(N)c(Br)c2)cc1Br | 29.3% | 32% | 29.8% | 52.4% | 45.6% | 57.4% | 45.8% | 33.5% | 40.3% | 44% | 59% | 45.7% | 35% | 75.6% | 76.5% | 50.3% | 74.5% | 19.6% | 27.2% | 
7 | COc1nc2ccc(C)cc2cc1/C=[N+](\[O-])c1ccccc1 | 77.2% | 95.1% | 79.5% | 86.6% | 95.4% | 68.2% | 96.2% | 76.6% | 77.8% | 100% | 77.8% | 90.1% | 59.4% | 116% | 83.5% | 82.3% | 75.6% | 46.6% | 82.8% | 
8 | CC1(C)C(N)=Nc2cc(OCCCCN3Cc4ccccc4C3)c(OCC3CC3)cc21 | 36.2% | 27.6% | 78.9% | 81.9% | 56.3% | 98.5% | 57.7% | 82.7% | 26.4% | 110% | 78.6% | 81.9% | 60.5% | 86.9% | 87.8% | 56.3% | 109% | 99.4% | 101% | 
9 | O=C(N=Nc1c(O)[nH]c2ccccc12)Nc1ccccc1Cl | 68.1% | 101% | 82% | 91.1% | 92.2% | 92.5% | 87.6% | 78.8% | 96.5% | 102% | 86.6% | 86.4% | 68.1% | 107% | 99% | 80.5% | 96.5% | 91.9% | 93.3% | 
10 | CSc1nnc(-c2cc3c([nH]c4ccccc43)c(-c3cccc(O)c3)n2)n1-c1ccc(C)cc1 | 23.2% | 8.92% (active) | 30.1% | 54.3% | 29.4% | 25.8% | 13.5% | 40.1% | 29.3% | -13.6% (active) | 70.4% | 62.7% | 41.5% |  | 32.3% |  | 30.6% | 12.2% | 17.4% | 9.42% (active)
11 | O=Nc1ccc(NO)c2ccccc12 | 99.5% and 95.7% | 106% and 35.3% | 95.8% and 90.8% | 118% and 99% | 101% and 79% | 81.9% and 36.4% | 94.1% and 81.3% | 95.9% and 61.9% | 102% and 17.4% | 103% and 59.7% |  | 103% and 60.5% | 88.7% and 65.3% | 132% and 125% | 97.6% and 79.2% | 83.8% and 80.3% | 74% and 102% | 106% and 57.6% | 108% and 74.1% | 113% and 94.6%
12 | CC(=O)N1N=C(c2ccc(F)cc2)CC1c1sc(N(C)Cc2ccccc2)nc1Cl (stereo not given) | 88.5% | 94.4% | 92.3% | 101% | 98.5% | 86.3% | 103% | 81.2% | 96.4% | 96.1% | 87.4% | 106% | 74.6% | 112% | 102% | 83.9% | 104% | 96.4% | 99.7% | 
13 | CCOC(=O)C1=C(C)N=C2SC=C(c3ccc(F)cc3)N2[C@H]1c1cn(-c2ccccc2)nc1-c1ccc(Cl)cc1 | 92.9% |  | 78.2% | 92.1% | 88% | 80.7% | 96.4% | 81.6% | 95.7% | 97.4% | 88.4% | 98.6% | 85.1% | 93.6% | 101% | 84.1% | 89.7% | 95.5% | 78.3% | 106%
